JMJD2A Tudor inh – blocks the human JMJD2A Tudor domain; O75164; Potency, µM (doses to about 114 µM), inactives show at the top dose activity change, negative = inhibition, usual class: inhibitors; AID 504339; 390,000 compounds, 4.4% hits; AlphaScreen JMJD2A-Tudor / H3K4me3 peptide binding; note: potency is the fitted concentration of half-maximal effect; % is set by controls: 0 for no effect and ±100 for the full control effect; nearly all actives have a fitted effect of over 50% in size
G9a block – G9a (human) methyltransferase inhibition. Q96KQ7. G9a H3K9 monomethylation, AlphaScreen, 2 h. Potency, µM (highest dose often 102 µM), for the others: at the highest dose activity, negative = inhibition, actives largely listed as inhibitors. 350,000 compounds, 8.8% hits. AID 504332; note: potency is the fitted concentration of half-maximal effect; % is set by controls: 0 for no effect and ±100 for the full control effect; nearly all actives have a fitted effect of over 75% in size
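AlphaScreen read-out: biotin-H3K9 peptide (500 nM) methylation by 20 nM enzyme with 20 uM SAM, 2 h at room temperature after 15 min compound preincubation; anti-monomethyl H3K9 antibody plus donor/acceptor beads, 10 min dark.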
HP1b chromo inh – blocks HP1-beta chromodomain binding to methylated histone tails; AID 540317; Potency, µM (series often up to 114 µM), for inactives: at the highest dose activity change, negative = inhibition, actives largely listed as inhibitors; P83916; 390,000 compounds, 0.56% hits; AlphaScreen HP1-beta / biotin-H3K9me3 peptide binding; note: potency is the fitted concentration of half-maximal effect; nearly all actives have a fitted effect of over 70% in size
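AlphaScreen: HP1-beta (50 nM) preformed 30 min with biotin-H3(1-18)K9me3 peptide (50 nM) in PBS pH 7.4, 0.01% Tween-20. Compound added for 30 min at RT, then streptavidin donor/nickel chelate acceptor beads (10 ug/mL) for 30 min.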
PLK1 PBD block – PLK1 (human) polo-box domain binding inhibition; P53350; Plk1 PBD binding of FITC phosphopeptide, fluorescence polarization; Potency, µM, for the others: max response, negative = inhibition, usual class: inhibitors; 360,000 compounds, 2.8% hits; note: potency is the fitted concentration of half-maximal effect; series mostly up to about 57 µM; % is set by controls: 0 for no effect and ±100 for the full control effect; nearly all actives have a fitted effect of over 65% in size
BAZ2B inh – inhibitors of human BAZ2B bromodomain | Q9UIF8 | AlphaScreen BAZ2B-H3K14Ac peptide displacement | Potency, µM (doses to about 114 µM), without a hit: at the highest dose activity change, negative = inhibition, actives largely listed as inhibitors | 360,000 compounds, 4.4% hits; note: potency is the fitted concentration of half-maximal effect; % is set by controls: 0 for no effect and ±100 for the full control effect; nearly all actives have a fitted effect of over 60% in size
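AlphaScreen luminescence quantifies BAZ2B engagement of H3K14Ac peptide; the protein and biotinylated peptide are both at 50 nM final, buffer PBS pH 7.4 with 0.01% Tween-20, all steps at room temperature.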
PI5P4K alpha inh – PI5P4K alpha (human) kinase inhibition | P48426 | 330,000 compounds, 1.2% hits | max response, % | PI5P4Kalpha enzyme, ADP-Glo luminescence, 60 min; active compounds read low; active = max response of -50% or lower; inconclusive = between -30% and -50%; inactive = -30% or higher; note: value at the top dose of about 77 µM; % is set by controls: 0 for no effect and ±100 for the full control effect
Target sequence (P48426 whole entry, looked up): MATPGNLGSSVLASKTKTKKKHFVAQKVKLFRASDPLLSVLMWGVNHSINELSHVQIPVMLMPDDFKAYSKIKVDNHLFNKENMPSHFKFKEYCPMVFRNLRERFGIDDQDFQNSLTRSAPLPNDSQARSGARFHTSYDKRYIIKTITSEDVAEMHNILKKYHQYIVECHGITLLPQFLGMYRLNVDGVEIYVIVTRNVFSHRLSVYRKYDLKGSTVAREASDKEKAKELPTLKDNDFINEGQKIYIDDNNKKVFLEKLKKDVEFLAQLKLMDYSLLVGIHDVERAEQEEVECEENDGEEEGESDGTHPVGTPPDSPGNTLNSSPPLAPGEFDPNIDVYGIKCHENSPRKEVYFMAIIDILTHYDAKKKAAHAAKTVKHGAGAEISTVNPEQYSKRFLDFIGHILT
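Compounds were pin-transferred onto PI5P4Kalpha and substrate in HEPES pH 7.4 buffer with EGTA, CHAPS and 5% DMSO. ATP (5 microM final) started the reaction, which ran 60 minutes at room temperature before ADP-Glo detection.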
* = called active by the depositor; ? = inconclusive; · = no result given; [ ] = remark or other dose. Compounds with a hit are over-represented: about 12% of the library has one in this group of screens. Unless noted, calls come from the whole dose curve; as a rule, active = well fitted curve in the direction sought with a large enough effect; inconclusive = small, poorly fitted or top-dose-only effect, or another doubt; inactive = no such curve, though single readings can be large; an effect the other way counts as inactive or inconclusive.

SMILES	JMJD2A Tudor inh	G9a block	HP1b chromo inh	PLK1 PBD block	BAZ2B inh	PI5P4K alpha inh
Cc1cc2c(cc1S(=O)(=O)NCc1ccc(F)cc1)OCC(=O)N2	-23.4%	-41.7%[59 µM]	19.7%	·	-26.6%	·
CCCCCCSc1ccc([C@H]2N[C@@](C)(C(=O)OC)[C@H]3C(=O)N(C)C(=O)[C@@H]23)cc1	-29.5%	20.7%[2.33 µM]	45.3%	-15.0%	-6.6%	14.1
O=C(CSc1ncccc1-c1nc2ccccc2[nH]1)N1CCN(c2ccccc2F)CC1	-27.6%	-45.2%	23.8%	-11.0%	-8.2%	·
Cc1cc(C)nc(NN2C(=O)/C(=C/c3ccccc3)SC2=S)n1	-10.9%	39.8µM*	0.6%	-26.7%	-8.3%	·
Cc1cc(C(=O)COC(=O)CC2Sc3ccccc3NC2=O)c(C)n1-c1ccc(Br)cc1 (configuration not stated)	-27.1%	56.2µM*	-1.8%	-7.7%	-38.7%	-7.2
COc1cc(C2C(C(=O)c3ccc(C)o3)=C(O)C(=O)N2CCCn2ccnc2)cc(OC)c1OC (configuration not stated)	-2.7%	·	4.3%	-8.2%	?	-9.7
CN(C(=S)NC(=O)C1CCCC1)c1ccccc1	·	·	·	29.9µM*	·	10.6
COc1ccc(C)cc1NC(=O)Cc1csc(NC(=O)Nc2ccccc2OC)n1	·	·	·	29.9µM*	·	2.4
Cc1ccccc1CN1C2=NCCN2c2ccccc21	-15.3%[11.4 µM]	-33.5%[12.7 µM]	4.6%	26.7µM*	-34.3%	-13.5
CCN(Cc1ccc(N(C)C)cc1)C(C)C(=O)Nc1ccc(S(=O)(=O)N2CCCC2)cc1 (configuration not stated)	31.6µM*	20.3%[12.7 µM]	-26.8%	6.7%	39.8µM*	-0.6
COc1cc(-c2nc(-c3ccccn3)no2)cc(OC)c1OC	-12.3%	50.6%	13.6%	-5.7%	18.3%	·
Cc1ccc(NC(=O)Cc2ccccc2)c(C)c1	·	-1.8%[59 µM]	·	·	-2.8%	·
COc1ccc(N2CCN(C(=O)CCCN3C(=O)c4cccc5cccc(c45)C3=O)CC2)cc1	?	·	-31.1%	-11.0%	39.8µM*	·
C(=N\Nc1ncnc2ccccc12)/c1ccccc1	-10.5%[11.4 µM]	-2.6%	11.1%	-5.9%	?	12.0
C#CCOCCOCCOCCNc1nc(N2CCN(C(=O)[C@H](CCC(=O)O)n3cc(CN)nn3)CC2)nc(N2CCN(C(=O)[C@H](CCCN=C(N)N)n3cc(C(N)[C@@H](C)CC)nn3)CC2)n1 (some centres not stated)	?	·	21.7%	-0.8%	·	0.3
COC(=O)CSc1nc2c(c(-c3ccco3)c1C#N)CCCC2	-15.9%	2.24µM*	67.3%	26.7µM*	28.2µM*	?
C=CCn1c(Cc2cccs2)nnc1SCC(=O)c1ccc(F)cc1	56.2µM*	39.8µM*	55.4%	-24.9%	7.1%	-8.3
O=C(O)CCCCCNS(=O)(=O)c1cccc2c1C(=O)c1ccccc1C2=O	-10.3%	?	19.7%	-14.5%	35.7%	1.2
Oc1c(C(c2cccs2)N2CCN(c3ccccc3)CC2)ccc2cccnc12 (configuration not stated)	·	1.26µM*	·	·	39.8µM*	·
CCOCCCn1c(SCC(=O)Nc2ccc(OC)cc2)nc2ccccc2c1=O	0.0%	31.6µM*	-20.7%	?	0.3%	2.6
CC1=NN(c2ccccc2)C(=O)/C1=C\C=C1\N(C)c2ccccc2C1(C)C	56.2µM*	14.1µM*	31.6µM*	22.2%	10µM*	-4.1
CCOC(=O)c1c(NC(=O)CC)sc2c1CCN(Cc1ccccc1)C2	-31.9%	·	11.8%	4.1%	-5.5%	8.2
CC1(C)[N+]([O-])=C2C(=[N+]([O-])C1(C)C)c1ccccc1/C2=N\O	-2.6%	50.1µM*	18.0%	-2.1%	?	-0.6
CC1CCCCN1C(=O)CSc1nc2ccccc2nc1Cc1ccccc1 (configuration not stated)	13.6%	10.3%[59 µM]	34.7%[57 µM]	·	14.5%	·
Cc1ccc(NC(=O)c2cccs2)cc1	0.0%	-6.0%[12.7 µM]	16.5%	-12.6%	-0.8%	·
CCCn1c(=O)c2ccccc2n2c(SCC(=O)c3ccccc3)nnc12	25.1µM*	?	11.1%	-18.9%	-27.7%	·
Cc1[nH]n(-c2ccc(Cl)cc2)c(=O)c1N=Nc1cccnc1	-17.9%	-43.5%	16.0%	1.3%	-36.0%	2.2
COc1ccc(OCC(=O)Nc2nc(-c3ccc(Br)cc3)ns2)cc1	7.3%	-2.8%[59 µM]	69.6%	·	-4.1%	·

Screening results (PubChem)
